Source: PubChem BioAssay (National Center for Advancing Translational Sciences (NCATS))
This is a sample that favours compounds with a hit; in the whole collection about 11% have one here.
AmpC detergent – blocks E. coli AmpC beta-lactamase in detergent assay | P00811 | AmpC hydrolysis of nitrocefin, absorbance 480 nm, 0.01% Triton | Potency, µM (series often up to 114 µM), inactives show at the top dose activity change, negative = inhibition, hits mostly inhibitors | actives 0.041% (n = 370,000) | AID 485294;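 note: 0% = no-compound wells and -100% = no-enzyme wells; nearly all actives have a fitted effect of over 25% in size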
Target sequence (P00811 whole entry, looked up): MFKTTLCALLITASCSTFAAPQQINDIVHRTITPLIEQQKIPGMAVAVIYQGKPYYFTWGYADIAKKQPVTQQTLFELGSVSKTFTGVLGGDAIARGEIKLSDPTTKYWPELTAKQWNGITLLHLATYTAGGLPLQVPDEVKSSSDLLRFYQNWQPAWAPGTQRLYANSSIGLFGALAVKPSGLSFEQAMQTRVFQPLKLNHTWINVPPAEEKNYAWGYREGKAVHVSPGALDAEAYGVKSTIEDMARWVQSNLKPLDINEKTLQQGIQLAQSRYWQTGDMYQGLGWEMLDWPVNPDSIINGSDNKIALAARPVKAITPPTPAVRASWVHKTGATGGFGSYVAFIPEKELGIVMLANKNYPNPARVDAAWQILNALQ
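20 mM phosphate pH 7.0 + 0.01% (detergent screen) or 0.0001% Triton X-100; 5.3 nM AmpC reagent; cpd preinc 15 min RT; nitrocefin (800 uM stock) to start; A480 q20 s × 4 min; Activity was normalised to no-enzyme and no-compound control wells.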
AMA1 RON2 block – AMA1-RON2 (P. falciparum) interaction inhibition | actives 0.2% (n = 360,000) | AlphaScreen AMA1-biotinylated RON2 peptide binding | Potency, µM (series often up to 58.2 µM), inactives show at the top dose activity change, negative = inhibition, hits mostly inhibitors;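 note: 0% = vehicle wells and -100% = peptide control; nearly all actives have a fitted effect of over 45% in size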
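AMA1 (3D7) with his tag at 25 nM final met compounds first, then biotinylated RON2 peptide at 25 nM; detection used donor plus acceptor beads, 10 µg/mL apiece, read by AlphaScreen after 30 min at room temperature.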
Pf growth 48h – P. falciparum growth inhibition at 48 hours (one generation); actives 5.9% (n = 310,000); Potency, µM (titrated, usually from 28.7 µM), inactives show at the top dose activity change, negative = inhibition, most hits filed as inhibitors; P. falciparum luciferase growth in erythrocytes, 48 h
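Luciferase-expressing P. falciparum in infected erythrocytes (2% hematocrit, 0.1% parasitemia final) in RPMI 1640/0.5% Albumax were exposed to compound for 48 hours at 37 C, 5% CO2; growth read as luminescence.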
Pf growth 96h – P. falciparum growth inhibition at 96 hours. P. falciparum luciferase reporter growth, 96 h. Potency, µM (top dose mostly 28.7 µM), inactives show at the highest dose activity change, negative = inhibition, usual class: inhibitors. actives 6.9% (n = 320,000). AID 504834
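P. falciparum expressing integrated firefly luciferase, in erythrocytes at 2% hematocrit, 0.05% parasitemia, incubated with compounds 96 h at 37 C, 5% CO2. Growth inhibition read as loss of luminescence; two-generation exposure targets delayed-death apicoplast inhibitors.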
AmpC no deterg – inhibitors of E. coli AmpC beta-lactamase without detergent | P00811 | AmpC nitrocefin hydrolysis, absorbance 480 nm, 0.0001% Triton | Potency, µM (top dose mostly 57.1 µM), for inactives: at the top dose activity change, negative = inhibition, hits mostly inhibitors | actives 0.52% (n = 330,000) | AID 485341;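 note: plate controls were no compound for no effect and no enzyme for full effect; nearly all actives have a fitted effect of over 20% in size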
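AmpC (5.3 nM in the dispensed reagent) in 20 mM phosphate pH 7.0 with 0.01% (detergent screen) or 0.0001% Triton X-100 was preincubated with compounds for 15 min at room temperature. Nitrocefin was then added from an 800 uM solution, and hydrolysis was followed at 480 nm.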
HCV inhibitor – inhibitors of hepatitis C virus infection; AID 651820; actives 3.4% (n = 340,000); Huh7.5.1 HCVcc-Cre infection, luciferase reporter, 44 h; Potency, µM (top dose mostly 41.8 µM), for inactives: at the highest dose activity change, negative = inhibition, hits mostly inhibitors
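Cells (1,000/well) were plated 4 h before compound, then infected with HCVcc-Cre virus (~0.5 moi). After 44 h further culture, infection was read as luciferase luminescence following a 15 min substrate incubation at room temperature.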
Numbers without * were called inactive. Calls come from the whole dose curve; as a rule, active = well fitted curve in the direction sought with a large enough effect; inconclusive = small, poorly fitted or top-dose-only effect, or another doubt; inactive = no such curve, though single readings can be large; an effect the other way counts as inactive or inconclusive. Unless noted, % is set by controls: 0 for no effect and ±100 for the full control effect; potency is the fitted concentration of half-maximal effect.

Results for COCCCNC(=O)N1[C@H](c2cccs2)[C@@H](C)C(=O)[C@@H](C)[C@@H]1c1cccs1 ?
AmpC detergent: -6%

What do the screens show for `Oc1cc(NCc2ccccc2)cc2cccnc12`?
AmpC detergent: inconclusive; Pf growth 48h: 1.9µM*; Pf growth 96h: 2.6µM*; AmpC no deterg: -52%

How did O=C(COc1ccc(Br)cc1)Nc1ccccc1C(=O)NC1CC1 do in these assays?
AmpC detergent: inconclusive; AMA1 RON2 block: 1%; Pf growth 48h: inconclusive; Pf growth 96h: -10%; AmpC no deterg: 3.2µM*; HCV inhibitor: inconclusive

How did C#CCOCCOCCOCCNc1nc(N2CCN(C(=O)CCCCCCCCCCNC(=O)Cn3cc(C[C@@H](C)O)nn3)CC2)nc(N2CCN(C(=O)CCCCCCCCCCNC(=O)[C@@H](CCC(=O)O)n3cc(CCCCCN)nn3)CC2)n1 do in these assays?
AmpC detergent: 0%; AMA1 RON2 block: inconclusive; Pf growth 48h: 1µM*; Pf growth 96h: inconclusive; AmpC no deterg: 303%; HCV inhibitor: 11%

How did COc1cc2c(cc1NC(=O)CN(C)Cc1ccc(OC)c(OC)c1)oc1ccccc12 do in these assays?
AmpC detergent: 5%; AMA1 RON2 block: -6%; Pf growth 48h: 9.3µM*; Pf growth 96h: 7.4µM*; AmpC no deterg: 86%; HCV inhibitor: 3.5µM*

Results for N#C/C(=C\c1ccc(-c2cc(Cl)ccc2Cl)o1)C(=O)Nc1ccccc1C(=O)O ?
AmpC detergent: -2%

What do the screens show for `CCCOc1ccc(N2C(=O)CC(NCc3cccs3)C2=O)cc1` (centres undefined)?
AmpC detergent: -10%; AMA1 RON2 block: 17%; Pf growth 48h: -1%; Pf growth 96h: 5.2µM*; AmpC no deterg: -10%; HCV inhibitor: 9%

Results for COc1cccc(C2c3c(oc4cc(C)cc(C)c4c3=O)C(=O)N2CCc2ccc(OC)c(OC)c2)c1 (centres undefined) ?
AmpC detergent: 17%

Results for COc1ccc(CN2CC(=O)N(c3ccc(Cl)cc3)C2=S)cc1OC ?
AmpC detergent: -1%; AMA1 RON2 block: -5%; Pf growth 48h: 13µM*; Pf growth 96h: inconclusive; AmpC no deterg: 14%; HCV inhibitor: -29%

How did Cc1cc2c(cc1C)N(C(=O)CSC1=NCCS1)C(C)(C)c1ssc(=S)c1-2 do in these assays?
AmpC detergent: 4%; AMA1 RON2 block: inconclusive; Pf growth 48h: 6.6µM*; Pf growth 96h: 2.6µM*; AmpC no deterg: -3%; HCV inhibitor: inconclusive

How did O=C(CC(=O)N/N=C/c1ccccc1)NCc1ccccc1 do in these assays?
AmpC detergent: 7%; AMA1 RON2 block: 5%; Pf growth 48h: 0%; Pf growth 96h: 10µM*; AmpC no deterg: -6%; HCV inhibitor: 7%

What do the screens show for `C=C[C@@H]1c2ccccc2N(S(=O)(=O)c2ccc(C)cc2)[C@H](c2ccc(C(F)(F)F)cc2)C1(C#N)C#N`?
AmpC detergent: 5%; AMA1 RON2 block: 0%; Pf growth 48h: inconclusive; Pf growth 96h: inconclusive; AmpC no deterg: -25%; HCV inhibitor: 2%

How did CCn1c(=O)cc(OCC(=O)Nc2ccccc2N2CCN(C)CC2)c2ccccc21 do in these assays?
AmpC detergent: 3%; AMA1 RON2 block: -1%; Pf growth 96h: 9.3µM*; AmpC no deterg: 66%; HCV inhibitor: -20%

How did Cc1ccccc1CNC(=O)Cn1ccc2cc(S(=O)(=O)N3CCCCC3)ccc21 do in these assays?
AmpC detergent: 2%

What do the screens show for `COc1cccc(NC(=O)CN(C)C(=O)c2cccnc2Nc2cccc(C(F)(F)F)c2)c1`?
AmpC detergent: 12%; AMA1 RON2 block: -2%; Pf growth 48h: 9.3µM*; Pf growth 96h: inconclusive; AmpC no deterg: -1%; HCV inhibitor: inconclusive

How did CCCCN1C=C(C(=O)OC)C(c2ccccc2C(F)(F)F)C(C(=O)OC)=C1 do in these assays?
AmpC detergent: inconclusive; AMA1 RON2 block: 5%; Pf growth 96h: 0.52µM*; AmpC no deterg: -7%; HCV inhibitor: 1%

How did COc1cc(C)c(NC(=O)C(=S)NCCc2ccccc2)cc1C do in these assays?
AmpC detergent: inconclusive; AMA1 RON2 block: 47%; Pf growth 48h: 1%; Pf growth 96h: 2.3µM*; AmpC no deterg: -32%; HCV inhibitor: inconclusive

How did COc1ccc(N(CC(=O)Nc2ccc(S(=O)(=O)N3CCOCC3)cc2)S(=O)(=O)c2ccc(F)cc2)cc1 do in these assays?
AmpC detergent: 13%; AMA1 RON2 block: 7%; Pf growth 48h: 13µM*; Pf growth 96h: -1%; AmpC no deterg: -9%; HCV inhibitor: 14µM*

How did COc1cc(C(=O)Nc2ccc(NC(=O)c3cccc(Cl)c3)nc2)cc(OC)c1OC do in these assays?
AmpC detergent: -2%; AMA1 RON2 block: 6%; Pf growth 48h: 2.6µM*; Pf growth 96h: 74%; AmpC no deterg: 67%; HCV inhibitor: 4µM*

Results for O=[N+]([O-])c1cccc(Cl)c1N1CCOCC1 ?
AmpC detergent: -13%; AMA1 RON2 block: -1%; Pf growth 48h: 20%; Pf growth 96h: inconclusive; AmpC no deterg: -10%; HCV inhibitor: 30%

What do the screens show for `Cc1cc(NC(=O)/C=C/c2ccc(F)cc2)n(-c2nc3ccccc3[nH]2)n1`?
AmpC detergent: -20%; AMA1 RON2 block: 79%; Pf growth 48h: inconclusive; Pf growth 96h: -50%; AmpC no deterg: -9%; HCV inhibitor: inconclusive

How did COc1ccc(C(=O)c2cn(CC(=O)Nc3cc(C)ccc3C)c3nc(C)ccc3c2=O)cc1 do in these assays?
AmpC detergent: 15%

What do the screens show for `COc1ccccc1NC(=O)Cn1nc(-c2ccc(Cl)cc2)c2ccccc2c1=O`?
AmpC detergent: 4%; AMA1 RON2 block: -5%; Pf growth 96h: inconclusive; AmpC no deterg: -2%; HCV inhibitor: 10µM*

What do the screens show for `CCOc1ccc(NC(=O)CCc2nnc3ccc(N4CCN(C)CC4)nn23)cc1`?
AmpC detergent: 0%; AMA1 RON2 block: 21%; Pf growth 48h: 36%; Pf growth 96h: -20%; AmpC no deterg: 4%; HCV inhibitor: 20%

Results for NC1=NC[C@H](Cc2ccccc2)N1CC1CCCCC1 ?
AMA1 RON2 block: -5%; HCV inhibitor: 8%

What do the screens show for `O=C(Nc1nc(-c2ccccc2)cs1)C1CCCN(S(=O)(=O)c2ccccc2)C1` (centres undefined)?
AmpC detergent: 6%; AMA1 RON2 block: -16%; Pf growth 96h: inconclusive; AmpC no deterg: -26%; HCV inhibitor: 5µM*

Results for COC(=O)c1cccnc1SCc1ccccc1 ?
AmpC detergent: -13%; AMA1 RON2 block: 21%; Pf growth 48h: -4%; Pf growth 96h: -19%; AmpC no deterg: -16%; HCV inhibitor: 6%
